Test results as given in PubChem BioAssay.
The source made the active and inactive calls.

Legend:
[1] = small molecules captured by biotinylated probe aFSTL3 – biochemical, small-molecule microarray, fluorescence 635/667, stem cell growth factor project, primary screen (AID 1064); details: higher = more signal;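 note: measures binding of the biotinylated anti-FSTL3 antibody to printed compounds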
[2] = binders from COS7 lysate, DM2A8 probe, primary screen, torsin A project, cell lysate, small-molecule microarray, fluorescence 635/667 (AID 1065); details: higher = more signal, COS7 lysate expressing mutant human TOR1A
[3] = small molecules captured by biotinylated probe aFGF2 – biochemical, small-molecule microarray, fluorescence 635/667, stem cell growth factor project, primary screen (AID 1067); details: higher = more signal;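 note: measures binding of biotinylated aFGF2 protein to printed compounds on slides; z-score merges feature fluorescence and signal-to-noise across triplicate slides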
[4] = small molecules captured by biotinylated probe aFGF10 – biochemical, small-molecule microarray, fluorescence 635/667, stem cell growth factor project, primary screen (AID 1071); details: higher = more signal;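 note: score merges 667 nm spot intensity and signal to noise from triplicate slides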
[5] = target: Neurogenic locus notch homolog protein 2 (Homo sapiens) (UniProt Q04721); experiment: small molecules binding Notch2 protein – biochemical, small-molecule microarray, 635 nm fluorescence, stem cell growth factors, primary screen (AID 1073); details: higher = more signal
Sequence of Neurogenic locus notch homolog protein 2 (Homo sapiens) (Q04721 whole entry, looked up, canonical isoform): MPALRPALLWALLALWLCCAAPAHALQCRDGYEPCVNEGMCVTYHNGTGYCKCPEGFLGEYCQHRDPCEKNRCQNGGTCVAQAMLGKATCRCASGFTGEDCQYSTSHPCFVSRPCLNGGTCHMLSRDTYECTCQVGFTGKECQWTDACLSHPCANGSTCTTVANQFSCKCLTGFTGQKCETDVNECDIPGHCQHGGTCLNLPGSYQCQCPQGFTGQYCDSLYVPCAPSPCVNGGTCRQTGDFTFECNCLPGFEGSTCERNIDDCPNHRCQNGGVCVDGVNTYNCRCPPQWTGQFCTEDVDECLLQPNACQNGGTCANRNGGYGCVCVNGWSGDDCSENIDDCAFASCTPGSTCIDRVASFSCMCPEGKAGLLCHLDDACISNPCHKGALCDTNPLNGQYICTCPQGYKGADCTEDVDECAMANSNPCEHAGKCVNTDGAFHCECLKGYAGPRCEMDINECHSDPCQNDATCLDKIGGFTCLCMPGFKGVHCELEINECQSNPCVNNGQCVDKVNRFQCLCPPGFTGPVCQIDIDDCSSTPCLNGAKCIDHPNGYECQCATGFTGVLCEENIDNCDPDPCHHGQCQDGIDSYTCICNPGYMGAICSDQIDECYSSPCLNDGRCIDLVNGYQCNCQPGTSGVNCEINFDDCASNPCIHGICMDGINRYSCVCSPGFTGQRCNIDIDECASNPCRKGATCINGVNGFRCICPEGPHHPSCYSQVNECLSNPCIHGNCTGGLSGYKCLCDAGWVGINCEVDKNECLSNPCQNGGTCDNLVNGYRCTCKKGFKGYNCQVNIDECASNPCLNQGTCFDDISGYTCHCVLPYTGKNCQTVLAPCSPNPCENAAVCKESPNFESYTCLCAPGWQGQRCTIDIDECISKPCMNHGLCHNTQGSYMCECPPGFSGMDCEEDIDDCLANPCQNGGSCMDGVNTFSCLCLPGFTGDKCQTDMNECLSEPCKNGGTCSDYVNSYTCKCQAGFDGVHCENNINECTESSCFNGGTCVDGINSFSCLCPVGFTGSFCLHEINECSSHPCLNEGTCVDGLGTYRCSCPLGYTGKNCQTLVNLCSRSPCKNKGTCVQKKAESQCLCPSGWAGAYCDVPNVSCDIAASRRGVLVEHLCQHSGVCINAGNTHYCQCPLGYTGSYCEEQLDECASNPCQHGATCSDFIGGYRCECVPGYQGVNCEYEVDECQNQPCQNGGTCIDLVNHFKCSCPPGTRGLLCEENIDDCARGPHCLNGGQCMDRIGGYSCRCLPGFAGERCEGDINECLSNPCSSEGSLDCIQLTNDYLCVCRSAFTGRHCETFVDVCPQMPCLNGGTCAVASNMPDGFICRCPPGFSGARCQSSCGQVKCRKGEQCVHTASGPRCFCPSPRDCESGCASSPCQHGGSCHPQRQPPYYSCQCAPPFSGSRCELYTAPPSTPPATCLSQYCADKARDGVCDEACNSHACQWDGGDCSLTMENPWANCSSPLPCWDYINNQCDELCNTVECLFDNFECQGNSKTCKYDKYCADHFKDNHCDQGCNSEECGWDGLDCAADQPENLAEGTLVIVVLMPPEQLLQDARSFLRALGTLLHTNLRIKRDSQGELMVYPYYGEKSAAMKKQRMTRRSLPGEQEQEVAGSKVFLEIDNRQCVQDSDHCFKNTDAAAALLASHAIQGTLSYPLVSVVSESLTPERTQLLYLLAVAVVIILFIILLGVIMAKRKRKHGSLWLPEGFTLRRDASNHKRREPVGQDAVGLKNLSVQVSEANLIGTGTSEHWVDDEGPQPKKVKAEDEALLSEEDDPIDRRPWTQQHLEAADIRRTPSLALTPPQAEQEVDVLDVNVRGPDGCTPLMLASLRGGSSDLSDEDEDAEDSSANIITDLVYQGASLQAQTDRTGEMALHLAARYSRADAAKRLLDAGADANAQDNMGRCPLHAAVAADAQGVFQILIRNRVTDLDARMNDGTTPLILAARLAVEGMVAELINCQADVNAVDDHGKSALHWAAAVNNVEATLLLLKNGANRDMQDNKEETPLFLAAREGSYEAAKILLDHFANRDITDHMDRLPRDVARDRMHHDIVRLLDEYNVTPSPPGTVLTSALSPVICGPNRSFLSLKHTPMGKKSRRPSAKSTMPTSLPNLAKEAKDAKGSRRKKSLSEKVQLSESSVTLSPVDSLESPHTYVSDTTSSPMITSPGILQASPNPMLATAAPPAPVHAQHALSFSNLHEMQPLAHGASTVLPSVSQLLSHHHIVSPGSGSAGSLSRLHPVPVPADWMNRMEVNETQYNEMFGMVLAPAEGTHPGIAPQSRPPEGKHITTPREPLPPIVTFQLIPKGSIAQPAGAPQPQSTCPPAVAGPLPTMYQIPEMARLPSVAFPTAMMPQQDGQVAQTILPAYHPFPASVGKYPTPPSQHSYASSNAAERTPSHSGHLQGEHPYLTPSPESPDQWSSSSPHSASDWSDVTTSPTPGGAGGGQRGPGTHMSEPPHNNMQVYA

[6] = target: Pro-neuregulin-1, membrane-bound isoform (Homo sapiens) (UniProt Q02297); experiment: small molecules binding neuregulin-1 protein – biochemical, small-molecule microarray, fluorescence 635/667, psychiatric disease protein project, primary screen (AID 1075); details: NRG1 binding, 635 nm fluorescence, higher = more signal;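 note: score combines 667 nm spot fluorescence with signal to noise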
[7] = system: Neuregulin-1 EGF-like domain; experiment: small molecules binding NRG1 EGF domain – biochemical, small-molecule microarray, 635 nm fluorescence, primary screen (AID 1081); details: higher = more signal;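 note: binding of the protein to compounds printed on small-molecule microarray slides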
[8] = FRG1 expression reporter modulators in myotubes – cell-based, C2C12 myotubes, firefly/Renilla luciferase, luminescence, FRG1 inhibition for FSHD, primary screen (AID 1084); details: FRG1 promoter luciferase, higher = more signal, called active from +8 up or from −8 down
[9] = small molecules captured by biotinylated probe aFST – biochemical, small-molecule microarray, fluorescence 635/667, stem cell growth factor project, primary screen (AID 1086); details: higher = more signal;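 note: score merges 667 nm fluorescence with signal-to-noise of each printed compound spot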
[10] = binders of probe aHhip on microarray, primary screen, stem cell growth factor project, biochemical, small-molecule microarray, fluorescence 635/667 (AID 1087); details: higher = more signal;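 note: score merges spot fluorescence at 667nm with spot signal to noise ratio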
[11] = system: PRMT1 (protein arginine N-methyltransferase 1); experiment: small molecules binding arginine methyltransferase PRMT1 – biochemical, small-molecule microarray, 635 nm fluorescence, primary screen (AID 1088); details: higher = more signal;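 note: binding of Prmt1 protein to compounds spotted on small-molecule microarray slides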
[12] = growth effects on S. cerevisiae YJM789 – YJM789 clinical isolate, OD600, 24 h, basal, primary screen (AID 1089); details: higher = more signal, called active from +8 up or from −8 down;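 note: growth of clinical yeast isolate S. cerevisiae YJM 789 seeded 1000 cells per well; test concentration not given here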
[13] = S. pombe growth modifiers, basal conditions – strain 972, OD600, 24 h, no modulator, primary screen (AID 1090);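 note: basal condition with compound alone and no growth modifier present; test concentration not given here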; details: S. pombe 972 growth, higher = more signal, called active from +8 up or from −8 down
[14] = budding yeast growth modifiers under rapamycin – strain BY4716, OD600, 96 h, primary screen (AID 1091); note: test concentration not given here; details: S. cerevisiae BY4716 + rapamycin, higher = more signal, called active from +8 up or from −8 down
[15] = target: Torsin-1A-interacting protein 2 (Homo sapiens) (UniProt Q8NFQ8); experiment: small molecules binding lysate-expressed LULL1 – cell lysate, human LULL1 lysate, 635/667 nm fluorescence, primary screen (AID 1092); details: small-molecule microarray, hLULL1 lysate binding, 635 nm fluorescence; higher = more signal;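 note: probe is lysate of COS7 cells overexpressing human LULL1; score merges per-feature 667 nm fluorescence with signal-to-noise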
[16] = optical density change of DRC41 E. coli – strain DRC41, OD650, 24 h, E. coli filamentation project, primary screen (AID 1093);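 note: MC1000 strain lacking acrAB efflux and sulA so SOS filamentation is blocked; test concentration not given here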; details: E. coli DRC41 growth, higher = more signal, called active from +8 up or from −8 down
[17] = probe aLefty2 binding to arrayed compounds – biochemical, biotinylated probe, 635/667 nm fluorescence, primary screen (AID 1094); details: small-molecule microarray, higher = more signal;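 note: score merges spot fluorescence near 667 nm with spot signal-to-noise ratio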
[18] = system: Noggin (protein binding on small-molecule microarray); experiment: small molecules binding Noggin protein – biochemical, 635/667 nm fluorescence, primary screen (AID 1095); details: 635 nm fluorescence, higher = more signal;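 note: score merges 667 nm feature fluorescence with signal to noise over triplicate slides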
[19] = target: Neurogenic locus notch homolog protein 3 (Homo sapiens) (UniProt Q9UM47); experiment: small molecules binding NOTCH3 protein – biochemical, 635/667 nm fluorescence, primary screen (AID 1096); details: small-molecule microarray, 635 nm fluorescence, higher = more signal
Sequence of Neurogenic locus notch homolog protein 3 (Homo sapiens) (Q9UM47 whole entry, looked up): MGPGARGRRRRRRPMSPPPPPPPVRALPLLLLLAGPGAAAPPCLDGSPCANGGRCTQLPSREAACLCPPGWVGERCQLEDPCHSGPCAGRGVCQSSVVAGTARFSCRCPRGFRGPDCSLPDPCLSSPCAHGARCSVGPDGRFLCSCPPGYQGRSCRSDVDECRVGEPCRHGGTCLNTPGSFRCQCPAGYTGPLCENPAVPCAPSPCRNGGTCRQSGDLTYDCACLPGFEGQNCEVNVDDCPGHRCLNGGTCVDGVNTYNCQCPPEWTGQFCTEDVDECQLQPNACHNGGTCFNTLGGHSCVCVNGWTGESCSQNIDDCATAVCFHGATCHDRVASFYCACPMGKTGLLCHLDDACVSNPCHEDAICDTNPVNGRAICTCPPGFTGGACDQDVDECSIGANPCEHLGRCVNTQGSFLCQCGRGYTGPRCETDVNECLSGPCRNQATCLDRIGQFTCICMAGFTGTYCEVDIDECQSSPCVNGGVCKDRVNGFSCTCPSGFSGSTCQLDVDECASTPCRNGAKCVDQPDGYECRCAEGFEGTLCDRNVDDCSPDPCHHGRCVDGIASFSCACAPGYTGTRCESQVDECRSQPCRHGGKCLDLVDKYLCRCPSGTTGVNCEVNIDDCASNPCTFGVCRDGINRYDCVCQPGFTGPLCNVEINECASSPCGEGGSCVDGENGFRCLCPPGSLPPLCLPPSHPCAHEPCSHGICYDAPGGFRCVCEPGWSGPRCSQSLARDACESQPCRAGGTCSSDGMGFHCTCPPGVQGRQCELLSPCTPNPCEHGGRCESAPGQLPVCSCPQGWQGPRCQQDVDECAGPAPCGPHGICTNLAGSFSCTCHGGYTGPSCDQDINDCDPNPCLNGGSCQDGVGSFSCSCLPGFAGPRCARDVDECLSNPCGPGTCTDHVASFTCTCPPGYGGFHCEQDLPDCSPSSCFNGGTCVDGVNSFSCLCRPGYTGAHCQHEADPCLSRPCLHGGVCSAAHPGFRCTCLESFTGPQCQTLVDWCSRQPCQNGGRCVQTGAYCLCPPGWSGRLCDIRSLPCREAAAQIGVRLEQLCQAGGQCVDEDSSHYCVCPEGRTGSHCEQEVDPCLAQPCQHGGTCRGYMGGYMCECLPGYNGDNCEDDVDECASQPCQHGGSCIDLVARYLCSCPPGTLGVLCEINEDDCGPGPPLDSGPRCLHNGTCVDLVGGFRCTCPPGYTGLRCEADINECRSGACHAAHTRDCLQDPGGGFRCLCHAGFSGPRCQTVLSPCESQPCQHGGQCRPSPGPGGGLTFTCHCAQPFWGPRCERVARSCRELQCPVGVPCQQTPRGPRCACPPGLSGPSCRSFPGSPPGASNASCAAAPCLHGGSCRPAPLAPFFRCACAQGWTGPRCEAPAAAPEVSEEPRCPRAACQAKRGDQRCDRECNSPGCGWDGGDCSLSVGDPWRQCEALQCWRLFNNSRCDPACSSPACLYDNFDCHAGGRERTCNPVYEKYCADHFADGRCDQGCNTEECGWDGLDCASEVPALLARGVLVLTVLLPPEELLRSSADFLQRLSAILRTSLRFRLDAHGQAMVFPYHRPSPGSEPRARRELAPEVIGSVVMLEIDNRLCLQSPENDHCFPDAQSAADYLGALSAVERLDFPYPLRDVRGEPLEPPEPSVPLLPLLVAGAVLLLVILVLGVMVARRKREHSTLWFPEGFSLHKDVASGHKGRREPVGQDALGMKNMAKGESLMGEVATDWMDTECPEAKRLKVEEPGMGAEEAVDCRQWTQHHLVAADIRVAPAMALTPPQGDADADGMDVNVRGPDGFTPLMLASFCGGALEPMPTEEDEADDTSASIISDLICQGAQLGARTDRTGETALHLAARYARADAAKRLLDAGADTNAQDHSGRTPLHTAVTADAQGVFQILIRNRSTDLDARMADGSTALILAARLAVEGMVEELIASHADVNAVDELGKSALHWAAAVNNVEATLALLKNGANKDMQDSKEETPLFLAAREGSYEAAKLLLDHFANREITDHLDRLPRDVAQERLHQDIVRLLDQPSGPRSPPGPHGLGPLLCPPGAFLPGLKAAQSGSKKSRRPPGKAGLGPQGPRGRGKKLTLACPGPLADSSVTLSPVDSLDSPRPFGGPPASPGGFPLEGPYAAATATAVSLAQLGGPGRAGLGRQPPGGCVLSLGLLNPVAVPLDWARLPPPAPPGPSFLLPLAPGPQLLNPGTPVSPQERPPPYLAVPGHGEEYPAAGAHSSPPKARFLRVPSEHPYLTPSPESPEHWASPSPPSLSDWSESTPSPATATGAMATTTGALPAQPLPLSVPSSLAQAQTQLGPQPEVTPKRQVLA

[20] = probe aEGFR binding to arrayed compounds – biochemical, biotinylated probe, 635/667 nm fluorescence, primary screen (AID 1097); details: small-molecule microarray, higher = more signal;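 note: probe is a biotinylated anti-EGFR antibody binding compounds printed on slides; score combines fluorescence near 667 nm and signal to noise of each spot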

Row | Structure (SMILES) | composite z-score [1] | composite z-score [2] | composite z-score [3] | composite z-score [4] | composite z-score [5] | composite z-score [6] | composite z-score [7] | z-score [8] | composite z-score [9] | composite z-score [10] | composite z-score [11] | z-score [12] | z-score [13] | z-score [14] | composite z-score [15] | z-score [16] | composite z-score [17] | composite z-score [18] | composite z-score [19] | composite z-score [20]
1 | CC(c1ccccc1)C(O)C1C=CC2C(=O)N(c3ccccc3)C(=O)C2N1Nc1ccc([N+](=O)[O-])cc1 (stereo not given) | -0.263 | 0.031 | -0.0265 | 0.772 | 1.62 | 1.58 | 1.11 | -1.32 (inactive) | 0.745 | -0.166 | 1.07 | 0.197 (inactive) | 1.58 (inactive) | 1.78 (inactive) | 3.55 | 0.1 (inactive) | 0.0249 | 0.361 | 1.09 | -0.027
2 | Cc1ccc(S[C@]2(C(=O)NCC(F)(F)F)CC(=O)N(Cc3ccccc3C(F)(F)F)[C@@H]2c2ccc(CO)cc2I)cc1 | 0.52 | -0.893 | -0.157 | -0.954 | -1.15 | -0.12 | 0.124 | -1.24 (inactive) | -0.818 | -0.236 | -0.987 | -1.54 (inactive) | -2.79 (inactive) | 1.65 (inactive) | 0.779 | 0.625 (inactive) | -0.072 | -0.859 | -1.45 | -0.254
3 | C=CCN1C(=O)[C@@]2(CCS(=O)(=O)c3ccccc3)N=C(c3ccc(OCCCO)cc3)O[C@H]2c2ccccc21 | 0.162 | 0.42 | 0.0076 | 0.362 | 1.44 | 1.72 | 1.24 | -3.77 (inactive) | 1.03 | -0.0672 | 1.54 | 0.15 (inactive) | -0.0698 (inactive) | 3.13 (inactive) | 2.88 | 0.192 (inactive) | -0.0177 | 1.43 | 1.12 | 0.154
4 | COC(=O)[C@@]1(Cc2ccc(OC)cc2)[C@H]2c3cc(C(=O)N(C)C)n(CCO)c3C[C@H]2CN1C(=O)c1ccccc1 | 0.494 | 2.56 | 0.152 | -0.359 | 0.993 | 2.13 | -0.139 | 1.63 (inactive) | 0.871 | 0.0365 | -1.15 | -0.809 (inactive) | 0.142 (inactive) | -0.14 (inactive) | 1.96 | -0.285 (inactive) | 0.333 | -1.13 | -0.175 | -0.0521
5 | COc1ccccc1CN1C(=O)c2ccccc2[C@](Cc2ccccc2I)(C(=O)NCC(F)(F)F)[C@@H]1c1ccc(CO)cc1 | 0.164 | 0.847 | -0.0454 | 1.21 | 0.981 | 1.51 | 1.36 | -0.719 (inactive) | 1.37 | 0.0373 | 1.55 | -0.23 (inactive) | -0.503 (inactive) | 0.0879 (inactive) | 3.22 | -1.13 (inactive) | 0.126 | 0.576 | 0.872 | 0.0024
6 | COC(=O)Cn1c(C(=O)N(C)C)cc2c1C[C@H]1CN(C(=O)c3ccccc3)[C@@](Cc3ccc(F)cc3)(C(=O)OC)[C@@H]21 | 0.0501 | -0.152 | 0.154 | 1.24 | 1.65 | 0.88 | 1.13 | -0.438 (inactive) | 0.114 | -0.15 | -0.397 | 1.28 (inactive) | 1.42 (inactive) | 1.61 (inactive) | 2.81 | -0.581 (inactive) | 0.639 | -0.327 | 0.104 | 0.561
7 | C=C(C)[C@@H]1CC=C(C(O)C2C=CC3C(=O)N(c4ccccc4)C(=O)C3N2Nc2ccccc2F)CC1 (stereo not given in full) | 0.264 | 0.0754 | 0.195 | 0.825 | 1.63 | 1.94 | 1.22 | -1.51 (inactive) | 1.84 | 0.18 | 1.57 | 1.59 (inactive) | 1.09 (inactive) | 3.06 (inactive) | 3.64 | -1.48 (inactive) | 0.0865 | 0.443 | 1.01 | 0.11
8 | Cc1ccc(S[C@]2(C(=O)NCC(F)(F)F)CC(=O)N(Cc3ccccc3)[C@@H]2c2ccc(CO)cc2I)cc1 | 0.512 | 0.156 | -0.0502 | 0.284 | 0.0341 | 1.82 | 0.923 | -0.646 (inactive) | 0.164 | -0.236 | 0.29 | -3.01 (inactive) | -2.23 (inactive) | 0.854 (inactive) | 1.62 | -0.161 (inactive) | 0.496 | -0.315 | 0.233 | -0.118
9 | COCCOC(=O)N1C(=O)[C@@]2(c3cc(C#CC4=CCCCC4)ccc31)[C@H](c1ccc(OCCO)cc1)N1[C@H](c3ccccc3)[C@H](c3ccccc3)OC(=O)[C@H]1[C@@H]2C(=O)N1CCN(c2ncccn2)CC1 | 0.0516 | 0.504 | 0.0664 | 0.874 | 1.31 | 0.521 | 1.05 | -0.64 (inactive) | 0.59 | 0.0053 | 1.46 | 0.372 (inactive) | 1.23 (inactive) | 3.64 (inactive) | 1.73 | 1.37 (inactive) | 0.0444 | 0.788 | 1.1 | 0.0289
